Screening results as filed in PubChem BioAssay.
AMA1 RON2 block – inhibitors of Plasmodium falciparum AMA1-RON2 interaction | Potency, µM (titrated, usually from 58.2 µM), for the others: at the highest dose activity change, negative = inhibition, hits mostly inhibitors | AlphaScreen AMA1-biotinylated RON2 peptide binding | 360,000 compounds, 0.2% hits;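 also: 0% = vehicle wells and -100% = peptide control; nearly all actives have a fitted effect of over 45% in size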
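AMA1 (3D7) with his tag at 25 nM final met compounds first, then biotinylated RON2 peptide at 25 nM; detection used donor plus acceptor beads, 10 µg/mL apiece, read by AlphaScreen after 30 min at room temperature.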
Tb PYK inh – blocks Trypanosoma brucei pyruvate kinase; Q57TT1; TbPYK enzyme, Kinase-Glo Plus ATP luminescence, 45 min; Potency, µM (top dose mostly 76.8 µM), for inactives: at the highest dose activity, negative = inhibition, usual class: inhibitors; 410,000 compounds, 0.12% hits; AID 624173; also: % is scaled to controls: 0 for no effect and ±100 for the full control effect; nearly all actives have a fitted effect of over 50% in size
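Luminescent Kinase-Glo Plus end-point after 45 min room-temperature reaction of T. brucei pyruvate kinase started with 130 uM ADP (final). Buffer TEA 50 mM pH 7.2 with KCl, MgCl2, BSA, Tween-20; titration-based qHTS with fitted concentration-effect curves.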
LmPK inh – LmPK (Leishmania mexicana) enzyme inhibition | Q27686 | purified LmPK, Kinase-Glo ATP luminescence, 1 h | Potency, µM (titrated, usually from 57.5 µM), without a hit: at the highest dose activity change, negative = inhibition, hits mostly inhibitors | 290,000 compounds, 0.37% hits; also: % is scaled to controls: 0 for no effect and ±100 for the full control effect
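Purified LmPK (0.1 nM) converted ADP (0.1 mM) to ATP with PEP (0.5 mM) in imidazole buffer pH 7.2 with KCl and MgCl2, 1 h at room temperature. ATP was read by Kinase-Glo luminescence; data normalized to uninhibited and no-enzyme controls.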
FBPA Giardia inh – Giardia lamblia aldolase inhibition; 290,000 compounds, 0.71% hits; Potency, µM (top dose mostly 59.6 µM), inactives show top-dose activity, negative = inhibition, hits mostly inhibitors; purified Giardia FBPA; also: % is scaled to controls: 0 for no effect and ±100 for the full control effect; nearly all actives have a fitted effect of over 55% in size
Target sequence (A8B2U2 whole entry, looked up): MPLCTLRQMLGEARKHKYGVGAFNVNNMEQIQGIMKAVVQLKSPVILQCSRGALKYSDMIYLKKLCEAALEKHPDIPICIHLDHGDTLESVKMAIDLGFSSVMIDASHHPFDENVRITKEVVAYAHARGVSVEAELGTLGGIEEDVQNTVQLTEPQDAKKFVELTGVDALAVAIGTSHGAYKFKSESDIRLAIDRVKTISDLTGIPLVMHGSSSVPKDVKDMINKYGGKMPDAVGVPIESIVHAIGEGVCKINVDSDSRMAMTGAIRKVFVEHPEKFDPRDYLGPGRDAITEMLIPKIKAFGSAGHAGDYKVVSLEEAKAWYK
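Giardia FBPA (40 nM reagent) was preincubated 10 min at RT with compound (up to 57.5 uM final), then substrate plus GAPDH/TPI/NAD/arsenate coupling system with diaphorase/resazurin was added; resorufin fluorescence (525/598 nm) was read after 20 min.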
NS1 inh – inhibitors of influenza NS1 protein function; 270,000 compounds, 0.4% hits; Potency, µM (top dose mostly 46.1 µM), without a hit: top-dose activity, positive = more growth; AID 2326; calls by dose curve; also: actives are rising curves; nearly all actives have a fitted effect of over 50% in size
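Recovery from NS1-induced slow growth read by OD600 in budding yeast switched to galactose assay medium (pH 6.0, -URA) at 1:100 dilution. Compound 23 nl per well; the matching strain lacking NS1 serves as control.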
* hit, by the source's call; ? = inconclusive; . = not tested or not shown; [ ] = remark or other dose. Most compounds without a hit are left out; they make up all but 1.2% or so of the library. Unless noted, calls follow the shape of the dose curve; as a rule, active = well fitted curve in the direction sought with a large enough effect; inconclusive = small, poorly fitted or top-dose-only effect, or another doubt; inactive = no such curve, though single readings can be large; an effect the other way counts as inactive or inconclusive. Potency is read from the fitted curve at half-maximal effect.

SMILES | AMA1 RON2 block | Tb PYK inh | LmPK inh | FBPA Giardia inh | NS1 inh
Cc1ccc(-c2nc(-c3ccccn3)no2)cc1 | 22% | ? | 2.8µM* | 6% | -48%
COc1ccc(C2C=C3CNS(=O)(=O)C3CC2OC(=O)c2ccc(C(F)(F)F)cc2)cc1 (stereo unspecified) | . | . | . | -25% | .
N#Cc1cccc(-c2ccc3ncnc(NCc4ccccc4)c3c2)c1 | . | . | . | 1% | .
COc1ccc2nc(NC(=S)NC(=O)c3ccco3)sc2c1 | 53% | 1% | -3% | ? | .
Cc1ccc(C(=O)Nc2ncc3c(Cl)cccc3n2)cc1 | -1% | -19% | 13µM* | -9% | -23%
COc1cc(O)oc1C=Nc1ccc(C(=O)O)cc1 | 6% | ? | 25µM* | -6% | .
O=C1C[C@@H](O)[C@@H](O)[C@@H]2[C@H]3C(=O)N(c4ccc(F)cc4F)C(=O)[C@@H]3CC[C@H]12 | . | . | . | -1%[12.9 µM] | .
COC(=O)c1ccc(C(NC(=O)OCc2ccccc2)/C(I)=C/[C@@H](C)C(=O)Nc2ccccc2)cc1 (stereo partly specified) | . | . | . | -8% | .
COc1ccc2c(c1)O[C@@H](c1cccc(C(F)(F)F)c1)[C@H](OC(=O)NS(=O)(=O)c1ccc(C)cc1)C2=O | . | . | . | 0% | .
COc1ccc([C@@H]2[C@@H]3C(=O)N(C(C)(C)C)C(=O)[C@@H]3[C@]3(Cc4ccccc4)C(=O)N(c4ccc(OC)cc4)C(=O)N23)cc1 | 0% | 1% | . | . | .
CN(C)c1ccc(-c2ccccc2)nn1 | -16% | -18% | 25µM* | 0% | -14%
[O-]/C(=C(\C(=S)Nc1cccc2ccccc12)[n+]1ccccc1)c1ccc2c(c1)OCCO2 | -12% | 3% | 5% | 10µM* | 16%
CN(C)C(=O)c1ccc(-c2cncnc2NCCN2CCOCC2)cc1 | . | . | . | 0% | .
Clc1ccc(-c2cn3nc4c(nc3n2)CCCC4)cc1 | 21% | -9% | 14µM* | ? | -8%
COc1ccc(-c2cn3c(n2)sc2cc(C(=O)Nc4ccc(C)c(Cl)c4)ccc23)cc1 | . | -3% | . | . | .
Fc1cccc(Cl)c1/C=N/Nc1ccccn1 | 21% | 0% | -2% | 4% | .
Cc1ccc(NS(=O)(=O)c2cc([N+](=O)[O-])ccc2NNC(=S)Nc2cc(C)ccc2C)c(C)c1 | 20% | -15% | -18% | 0% | 13µM*
CCc1ccc(N2CSC3=C(C#N)C(c4cccs4)CC(=O)N3C2)cc1 (stereo unspecified) | 54% | ? | -11% | ? | -91%
COc1ccc(CCNCCN2CCOCC2)cc1 | 14µM* | 6% | 0% | ? | -3%
CC1OC(Oc2c(-c3cc(O)c(O)c(O)c3)oc3cc(O)cc(O)c3c2=O)C(O)C(O)C1O (stereo unspecified) | -1% | -24% | 9% | 10µM* | 1%
CN(C)c1ccc(NC(=S)c2ccccn2)cc1 | 14µM* | ? | 4.5µM* | ? | -34%
c1ccc(-c2ccccc2OCCOCCN2CCc3ccccc3C2)cc1 | -9% | -3% | 6% | -2% | -13%
O=C(Nc1ccccn1)c1onc2c1CCCC2 | -2% | ? | 11µM* | -4% | 3%
Cc1cc(=O)oc2c(CN3CCCC3)c(O)ccc12 | -3% | 4% | 1% | -4% | 2%
COc1ccccc1NS(=O)(=O)c1cc(NC(=O)/C=C/c2cccs2)ccc1N1CCOCC1 | -4% | -8% | -1% | -3% | 14µM*
SMILES | AMA1 RON2 block | Tb PYK inh | LmPK inh | FBPA Giardia inh | NS1 inh
Cc1ccc(NC(=O)CSc2nc3ncccc3[nH]2)cc1F | . | 5% | . | . | .
O=S(=O)(Cc1ccccc1)c1nnnn1C1CCCCC1 | . | . | . | 2% | .
Cc1ccc(C)c(N=Nc2ccc(O)c3ncccc23)c1 | 44% | -2% | 0% | -1% | .
CC(C)C1C(=O)N(Cc2cn(CCC3OCCO3)nn2)CCS(=O)(=O)N1Cc1ccc(-c2cccc(N(C)C)c2)cc1 (stereo unspecified) | 18µM* | -17% | . | . | .
CCC(=O)Nc1cnc(NC(=O)c2cccc(F)c2)cc1C | 20% | -16% | 20µM* | -1% | -5%
O=Nc1c(-c2c(O)[nH]c3cc(Br)ccc23)[nH]c2ccccc12 | 10µM* | -7% | -28% | -30% | -21%
COc1ccc(N2CSC3=C(C#N)C(c4cccs4)CC(=O)N3C2)cc1 (stereo unspecified) | 8% | -5% | 12% | 0.5µM* | -32%
COC(=O)C1=C(C(=O)OC)C2OC1c1cc3ccccc3cc12 | 4% | 28µM* | . | . | .
